Holding throughout (parameters): scale not given: direction of the effect not stated beside the values
In test [1] the target is Protein translocase subunit SecA (Escherichia coli (strain K12)) (UniProt P10408). Kind of test: Assay to Identify E. coli SecA ATPase Inhibitors. The class given is functional. The settings on record: 30 µM.
The target of test [2] is T1, Ubiquitin-activating enzyme e1, putative (Leishmania donovani (strain BPK282A1)) (UniProt E9BSI1).
T1 sequence (whole entry): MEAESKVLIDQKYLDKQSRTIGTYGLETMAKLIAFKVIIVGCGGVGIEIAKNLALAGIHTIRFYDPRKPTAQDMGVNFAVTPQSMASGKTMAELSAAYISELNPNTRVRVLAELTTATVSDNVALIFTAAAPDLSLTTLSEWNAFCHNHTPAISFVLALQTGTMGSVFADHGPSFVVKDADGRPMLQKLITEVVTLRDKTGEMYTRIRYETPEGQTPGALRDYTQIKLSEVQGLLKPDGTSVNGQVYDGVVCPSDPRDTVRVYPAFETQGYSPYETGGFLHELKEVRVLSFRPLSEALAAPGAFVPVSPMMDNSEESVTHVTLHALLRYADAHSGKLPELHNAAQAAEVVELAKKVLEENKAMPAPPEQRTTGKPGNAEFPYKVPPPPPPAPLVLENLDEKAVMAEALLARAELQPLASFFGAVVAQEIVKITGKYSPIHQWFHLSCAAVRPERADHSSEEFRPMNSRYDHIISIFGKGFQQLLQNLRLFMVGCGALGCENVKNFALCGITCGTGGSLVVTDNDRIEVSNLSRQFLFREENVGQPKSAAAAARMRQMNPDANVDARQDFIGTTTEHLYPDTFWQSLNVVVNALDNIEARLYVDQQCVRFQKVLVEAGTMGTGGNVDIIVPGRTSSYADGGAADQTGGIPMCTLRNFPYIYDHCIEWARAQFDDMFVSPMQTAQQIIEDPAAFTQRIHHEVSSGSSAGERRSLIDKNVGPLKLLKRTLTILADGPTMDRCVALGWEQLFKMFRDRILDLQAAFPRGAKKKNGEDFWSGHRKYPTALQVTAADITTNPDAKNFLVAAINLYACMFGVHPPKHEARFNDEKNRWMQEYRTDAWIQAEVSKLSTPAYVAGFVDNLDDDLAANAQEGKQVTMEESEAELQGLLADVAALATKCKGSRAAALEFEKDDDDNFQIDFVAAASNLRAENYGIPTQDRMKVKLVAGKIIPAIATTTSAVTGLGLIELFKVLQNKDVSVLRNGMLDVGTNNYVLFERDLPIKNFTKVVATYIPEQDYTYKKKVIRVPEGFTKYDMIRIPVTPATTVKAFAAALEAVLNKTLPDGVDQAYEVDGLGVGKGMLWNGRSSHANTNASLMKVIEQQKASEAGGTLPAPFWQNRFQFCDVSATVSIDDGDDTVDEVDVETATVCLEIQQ
Description: Leishmania donovani Ubiquitin Activating Enzyme (LdE1). The class given is functional. The settings on record: 30 µM.

The target in test [3] is AMP-activated protein kinase, AMPK (Homo sapiens) (UniProt P54646+O43741+P54619+Q9UGJ0+Q9Y478+Q13131+Q9UGI9). Kind of test: AMP-dependent Kinase enzyme assay. An in vitro enzyme assay that detects ADP turnover that is directly proportional to AMPK activity. This uses naive AMPK that is activated during the assay with MK-8722. The test is classed as functional. The settings on record: 30 µM.

Test [4] has as its target Sialic acid-binding Ig-like lectin 9 (Homo sapiens) (UniProt Q9Y336). Description: Hs-Siglec9 ALPHAscreen SOP 20170721. The settings on record: 10 µM. (In general: In Alpha technology, singlet oxygen from a donor bead excites a nearby acceptor bead.)
Another test concerns Trypanosoma cruzi. Description: Trypanosoma cruzi phosphomannomutase and mannose-1-phosphate guanylyltransferase assay. The test is classed as functional. The settings on record: 10 µM.
Test [5] addresses T2, Arginase-2, mitochondrial (Homo sapiens) (UniProt P78540).
T2 sequence (whole entry): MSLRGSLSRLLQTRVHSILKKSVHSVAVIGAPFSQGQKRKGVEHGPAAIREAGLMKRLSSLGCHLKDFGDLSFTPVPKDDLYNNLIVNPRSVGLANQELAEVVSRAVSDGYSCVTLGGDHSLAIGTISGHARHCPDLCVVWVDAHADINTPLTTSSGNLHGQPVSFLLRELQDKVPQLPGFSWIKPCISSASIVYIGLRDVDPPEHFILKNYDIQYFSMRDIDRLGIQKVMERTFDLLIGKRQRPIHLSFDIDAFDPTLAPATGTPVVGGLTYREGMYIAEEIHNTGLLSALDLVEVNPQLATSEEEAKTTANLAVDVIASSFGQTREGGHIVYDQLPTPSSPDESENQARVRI
Kind of test: in vitro enzyme assay to detect the production of urea directly proportional to the activity of Arginase II. Further: in the data most compounds retested in dose-response had high values. The test is classed as functional. The settings on record: 33.3 µM.

In test [6] the target is T3, Proteasome subunit beta (Trypanosoma cruzi) (UniProt O96673).
T3 sequence (whole entry): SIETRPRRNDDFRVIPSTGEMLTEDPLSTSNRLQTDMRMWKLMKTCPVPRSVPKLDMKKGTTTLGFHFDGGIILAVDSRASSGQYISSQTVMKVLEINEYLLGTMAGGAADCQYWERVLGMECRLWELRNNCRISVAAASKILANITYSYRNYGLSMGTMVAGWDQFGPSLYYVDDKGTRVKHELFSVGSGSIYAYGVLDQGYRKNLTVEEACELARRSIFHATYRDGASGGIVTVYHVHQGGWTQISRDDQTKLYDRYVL
Kind of test: Trypanosoma cruzi proteasome chymotrypsin-like activity (TcProtChymo) assay. Further: in the data most compounds retested in dose-response had high values. The class given is functional. The settings on record: 9.37 µM.

The species named for the next test is Homo sapiens. Kind of test: To identify inhibition of the IFN signalling (Jak-Stat) pathway via expression of an eGFP reporter gene under the control of an IFN-stimulated response element (ISRE) containing MxA promoter. The test is classed as functional. The settings on record: 30 µM. Background: In a reporter assay the amount or activity of a reporter protein is the signal.

Test [7] has as its target T4, Tyrosyl-tRNA synthetase, putative (Trypanosoma cruzi (strain CL Brener)) (UniProt Q4DSP6).
T4 sequence (whole entry): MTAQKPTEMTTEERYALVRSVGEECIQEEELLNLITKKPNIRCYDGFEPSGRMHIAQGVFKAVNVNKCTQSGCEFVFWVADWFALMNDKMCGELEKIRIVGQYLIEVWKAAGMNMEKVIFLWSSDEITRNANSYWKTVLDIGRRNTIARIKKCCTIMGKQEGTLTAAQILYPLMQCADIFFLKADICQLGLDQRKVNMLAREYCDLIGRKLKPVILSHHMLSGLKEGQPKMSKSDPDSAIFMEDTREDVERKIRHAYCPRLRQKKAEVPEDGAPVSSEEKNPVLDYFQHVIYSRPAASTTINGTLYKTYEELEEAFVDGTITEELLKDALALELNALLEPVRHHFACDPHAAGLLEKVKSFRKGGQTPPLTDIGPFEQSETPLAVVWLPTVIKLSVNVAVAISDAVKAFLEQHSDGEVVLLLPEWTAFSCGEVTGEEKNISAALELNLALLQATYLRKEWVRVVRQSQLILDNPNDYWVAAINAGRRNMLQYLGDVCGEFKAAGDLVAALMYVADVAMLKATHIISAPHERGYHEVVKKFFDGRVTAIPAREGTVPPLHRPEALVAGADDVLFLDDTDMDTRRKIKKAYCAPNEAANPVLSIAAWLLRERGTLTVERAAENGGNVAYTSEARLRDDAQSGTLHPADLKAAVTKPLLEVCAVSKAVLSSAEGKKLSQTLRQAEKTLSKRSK
Description: Trypanosoma cruzi tyrosyl tRNA synthetase (TcYRS) _High Tyrosine SOP. Further: in the data most compounds retested in dose-response had high values. The test is classed as functional. The settings on record: 30 µM.

The target in test [8] is T4, Tyrosyl-tRNA synthetase, putative (Trypanosoma cruzi (strain CL Brener)). Description: Trypanosoma cruzi tyrosyl tRNA synthetase (TcYRS) SOP. The test is classed as functional. The settings on record: 30 µM.
Test [9] addresses Chromo domain-containing protein 1 (Saccharomyces cerevisiae (strain ATCC 204508 / S288c) (Baker's yeast)) (UniProt P32657). Kind of test: ScCHD-1 Enzyme Inhibition Assay. Further: in the data most compounds retested in dose-response had high values. The settings on record: 30 µM. The class given is functional.

Drawing on ChEMBL document CHEMBL3988442, “University of Dundee, Small-Polar-MMV Screening Library” (2021), this text covers Percent Effect for ten compounds.

For some assays here: Potency and affinity values are given separately.

Sialic acid-binding Ig-like lectin 9 (Homo sapiens), sequence (Q9Y336 whole entry): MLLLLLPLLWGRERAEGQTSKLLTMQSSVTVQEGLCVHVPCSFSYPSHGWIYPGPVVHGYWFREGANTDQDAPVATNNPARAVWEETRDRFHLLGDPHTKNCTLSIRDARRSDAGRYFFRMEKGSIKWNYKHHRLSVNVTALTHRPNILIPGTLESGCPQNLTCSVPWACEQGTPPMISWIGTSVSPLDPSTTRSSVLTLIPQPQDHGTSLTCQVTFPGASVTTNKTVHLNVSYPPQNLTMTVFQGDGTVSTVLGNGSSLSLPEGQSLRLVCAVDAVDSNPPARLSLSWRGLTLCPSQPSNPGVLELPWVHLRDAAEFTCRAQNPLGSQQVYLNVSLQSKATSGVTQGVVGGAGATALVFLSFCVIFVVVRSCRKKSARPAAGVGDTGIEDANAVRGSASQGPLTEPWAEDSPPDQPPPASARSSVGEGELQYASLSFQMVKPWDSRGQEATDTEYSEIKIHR
Protein translocase subunit SecA (Escherichia coli (strain K12)), sequence (P10408 whole entry): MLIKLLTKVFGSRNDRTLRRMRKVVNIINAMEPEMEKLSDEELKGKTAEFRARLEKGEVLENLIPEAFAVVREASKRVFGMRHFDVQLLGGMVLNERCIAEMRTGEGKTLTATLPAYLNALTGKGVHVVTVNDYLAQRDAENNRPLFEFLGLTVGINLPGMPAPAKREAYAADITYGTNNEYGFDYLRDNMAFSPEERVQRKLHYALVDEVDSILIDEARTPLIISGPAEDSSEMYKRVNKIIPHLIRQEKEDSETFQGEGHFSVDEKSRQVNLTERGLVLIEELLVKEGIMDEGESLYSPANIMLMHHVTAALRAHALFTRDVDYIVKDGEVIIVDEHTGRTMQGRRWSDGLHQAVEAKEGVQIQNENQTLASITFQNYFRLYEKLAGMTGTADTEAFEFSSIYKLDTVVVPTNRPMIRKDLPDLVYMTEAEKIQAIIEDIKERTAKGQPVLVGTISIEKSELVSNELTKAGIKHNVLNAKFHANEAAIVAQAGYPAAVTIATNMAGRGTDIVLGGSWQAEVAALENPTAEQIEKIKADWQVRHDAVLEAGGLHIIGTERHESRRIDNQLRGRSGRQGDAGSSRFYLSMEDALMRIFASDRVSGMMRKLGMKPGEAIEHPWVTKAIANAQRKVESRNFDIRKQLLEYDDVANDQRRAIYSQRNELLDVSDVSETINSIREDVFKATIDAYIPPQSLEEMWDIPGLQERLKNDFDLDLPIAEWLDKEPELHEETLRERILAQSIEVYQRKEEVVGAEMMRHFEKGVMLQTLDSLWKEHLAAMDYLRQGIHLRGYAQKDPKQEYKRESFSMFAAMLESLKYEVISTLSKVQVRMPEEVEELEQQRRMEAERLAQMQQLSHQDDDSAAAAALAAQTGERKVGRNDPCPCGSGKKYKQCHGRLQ
Chromo domain-containing protein 1 (Saccharomyces cerevisiae (strain ATCC 204508 / S288c) (Baker's yeast)), sequence (P32657 whole entry, the tested form may be a part): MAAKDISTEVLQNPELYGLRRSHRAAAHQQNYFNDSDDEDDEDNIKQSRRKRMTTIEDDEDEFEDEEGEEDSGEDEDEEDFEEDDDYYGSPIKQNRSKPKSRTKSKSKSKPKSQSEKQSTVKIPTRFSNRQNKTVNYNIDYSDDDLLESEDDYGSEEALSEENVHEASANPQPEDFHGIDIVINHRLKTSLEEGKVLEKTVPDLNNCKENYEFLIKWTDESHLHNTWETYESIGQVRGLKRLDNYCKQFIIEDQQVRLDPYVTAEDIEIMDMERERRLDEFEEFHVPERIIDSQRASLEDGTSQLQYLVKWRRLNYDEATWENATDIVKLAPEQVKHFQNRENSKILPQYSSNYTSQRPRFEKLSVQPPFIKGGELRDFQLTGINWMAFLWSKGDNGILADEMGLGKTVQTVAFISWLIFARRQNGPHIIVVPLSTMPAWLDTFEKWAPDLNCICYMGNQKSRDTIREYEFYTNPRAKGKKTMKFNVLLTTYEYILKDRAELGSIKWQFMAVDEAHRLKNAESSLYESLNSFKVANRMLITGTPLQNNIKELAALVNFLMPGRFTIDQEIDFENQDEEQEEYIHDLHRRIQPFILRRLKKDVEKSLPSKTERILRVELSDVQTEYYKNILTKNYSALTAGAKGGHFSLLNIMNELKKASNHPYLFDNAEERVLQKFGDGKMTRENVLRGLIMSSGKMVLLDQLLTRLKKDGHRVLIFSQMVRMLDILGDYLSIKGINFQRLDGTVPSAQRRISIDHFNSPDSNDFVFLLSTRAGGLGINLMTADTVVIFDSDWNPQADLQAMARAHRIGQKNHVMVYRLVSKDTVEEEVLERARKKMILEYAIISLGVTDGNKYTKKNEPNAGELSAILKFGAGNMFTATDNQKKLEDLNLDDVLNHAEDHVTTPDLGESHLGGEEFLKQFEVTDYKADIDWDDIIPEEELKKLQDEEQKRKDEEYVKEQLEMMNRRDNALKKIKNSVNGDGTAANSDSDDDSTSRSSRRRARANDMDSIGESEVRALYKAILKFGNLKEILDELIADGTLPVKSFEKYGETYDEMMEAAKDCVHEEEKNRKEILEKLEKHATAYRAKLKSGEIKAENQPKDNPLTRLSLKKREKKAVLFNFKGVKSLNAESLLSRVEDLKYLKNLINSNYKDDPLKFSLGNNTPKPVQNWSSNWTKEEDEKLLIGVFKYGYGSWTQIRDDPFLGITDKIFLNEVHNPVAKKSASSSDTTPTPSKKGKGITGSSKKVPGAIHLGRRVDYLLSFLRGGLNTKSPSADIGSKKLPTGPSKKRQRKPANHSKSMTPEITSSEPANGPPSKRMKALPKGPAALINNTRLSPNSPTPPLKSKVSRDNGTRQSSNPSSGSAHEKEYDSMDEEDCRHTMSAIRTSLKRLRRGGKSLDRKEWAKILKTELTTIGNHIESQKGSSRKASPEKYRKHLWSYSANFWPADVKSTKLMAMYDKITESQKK

Consider `O=C(O)c1ccn(-c2ccccc2NS(=O)(=O)c2ccccc2)n1`, for which the Percent Effect in test [1] is -4.7%; in test [2], 0%; in [3] it was 0.362%; in [4], 0.187%; in the test with Trypanosoma cruzi, -5.16%; in test [5] it was 2.08%. Also, the Percent Effect is 9.24% in test [6]; 7.84% in the test listed under Homo sapiens; 3.83% in [7]; 3.7% in test [8]; -5.14% in [9].
Regarding `O=C(c1cncc(N2CCC3(CCNCC3)CC2)n1)N1CCCC1`, the Percent Effect is -4.3% in test [1]; 18.7% in [2]; 1.16% in [3]; 15.6% in test [4]; 5.94% in the test with Trypanosoma cruzi; 33.9% in test [5]. The Percent Effect was 23.7% in test [6]; 12.9% in the test listed under Homo sapiens; 7.1% in [7]; 21% in test [8]; -13.4% in test [9].
Consider `Cc1cc(C(=O)N2CCCC(n3cncn3)C2)c(C)n1C1CC1` (stereo not given), for which the Percent Effect in test [1] was -2.41%; in test [2] it was -3.8%; in test [3], 2.66%; in test [4], 1.98%; with Trypanosoma cruzi, 1.54%; in test [5], 2.37%. The Percent Effect is -1.54% in test [6]; -3.71% in the test listed under Homo sapiens; 2.08% in [7]; 2.53% in test [8]; 11.1% in test [9].
For the compound `CCC(=O)N1CCN(Cc2cc(-c3ccncc3)nn2C)CC1`, the Percent Effect is -5.35% in [1]; -6.76% in test [2]; 12.8% in test [3]; 5.24% in test [4]; -3.56% in the test on Trypanosoma cruzi; -1.62% in [5]. In addition, the Percent Effect in [6] was 5.77%; in the test filed under Homo sapiens, -3.21%; in test [7] it was 4.3%; in test [8], -1.3%; in test [9], -2.41%.
On to `CC(C)(NCC(=O)NCC(F)(F)F)c1ccc2c(c1)OCCO2`, for which the Percent Effect in test [1] is -1.45%; in test [2] it was 13.5%; in test [3], -7.25%; in [4] it was 1.31%; in the test with Trypanosoma cruzi, -4.06%; in [5], 17.2%. Moreover, the Percent Effect in test [6] was 16%; in the test listed under Homo sapiens it was 5.37%; in test [7], 1.48%; in test [8], 18.5%; in test [9], -4.3%.
`Cc1nn(C)c(N2CCOCC2)c1CNC1CCN(C(C)(C)C)CC1`: the Percent Effect in test [1] is -2.55%; in test [2] it was 20.2%; in test [3], -9.63%; in test [4] it was -2.51%; in the test on Trypanosoma cruzi it was -1.42%; in [5], -0.38%. For the same compound, the Percent Effect in test [6] was 13.5%; in the test filed under Homo sapiens, 10.5%; in test [7], 5.42%; in test [8], 16.5%; in test [9], -4.24%.
`CN1N=C(C(=O)Nc2cc(F)ccc2OCC2CCCO2)CCC1=O` (stereo not given): the Percent Effect in test [1] was -1.5%; in test [2], -5.2%; in [3], 12%; in test [4], 2.24%; in the test with Trypanosoma cruzi it was 7.3%; in [5], -6.41%. In addition, the Percent Effect in test [6] was 6.25%; in the test listed under Homo sapiens, -6.34%; in [7] it was 1.94%; in test [8] it was 2.44%; in test [9], -8.4%.
With `COc1ccc2c(c1)CN(Cc1nc3c(cnn3C)c(=O)[nH]1)CC2`, the Percent Effect is -1.51% in [1]; 15.2% in test [2]; -8.08% in test [3]; 0.541% in [4]; 0.85% in the test with Trypanosoma cruzi; 2.66% in test [5]. In addition, the Percent Effect was 7.45% in test [6]; 8.47% in the test listed under Homo sapiens; 4.43% in test [7]; 21.5% in test [8]; -7.47% in [9].
With `COc1ccccc1CN(C)C(=O)c1cc(CN2CCC(O)CC2)on1`, the Percent Effect was -4.25% in test [1]; 2.74% in [2]; 26.1% in test [3]; 19.3% in test [4]; 3.53% in the test with Trypanosoma cruzi; 18.6% in test [5]. In addition, the Percent Effect in test [6] is 12.8%; in the test filed under Homo sapiens, -1.57%; in test [7] it was 6.45%; in [8] it was 20%; in test [9], 100%.
Turning to `COc1ccccc1N1CCC(CNCc2cccc(C#N)c2)C1` (stereo not given), the Percent Effect in test [1] was -2.81%; in [2] it was 8.11%; in test [3] it was 9.38%; in [4] it was -7.09%; in the test on Trypanosoma cruzi, 3.11%; in test [5], -8.82%. The Percent Effect was 17.3% in [6]; -10.4% in the test listed under Homo sapiens; 13.3% in test [7]; 18.5% in [8]; 10.3% in test [9].
